High-throughput results (PubChem)
Most compounds without a hit are left out; they make up all but 1.5% or so of the library.
AID504770 = growth inhibition of E. coli YBA685, primary screen, V. cholerae RctB inhibitors | z-score (test concentration not listed) | E. coli YBA685 rctB-dependent plasmid, OD600 growth, 3 h; active compounds read low | 0.27% of 130,000 active; in the data active = z-score below about -2, passing the limit was not always enough
MbtI inh = MbtI salicylate synthase inhibitors, primary screen, biochemical, fluorescence intensity | 0.89% of 100,000 active | inhibition, % (concentration not given with the values) | AID 493033, 2011 | purified MbtI enzyme, fluorescence intensity read-out | P9WFX0; in the data active = inhibition mostly above about 56%, no sharp cut-off; inactive = mostly below about 77%
MenB inh = M. tuberculosis MenB inhibitors, primary screen, biochemical, absorbance. MenB enzyme assay, absorbance read-out. inhibition, % (test concentration not listed). 0.43% of 100,000 active. 1,4-dihydroxy-2-naphthoyl-CoA synthase (Mycobacterium tuberculosis (strain ATCC 25618 / …. AID 540299, 2011; in the data active = inhibition above about 21%, passing the limit was not always enough
PV pol inh = poliovirus RdRp elongation inhibitors, primary screen, biochemical, fluorescence polarization, total intensity | 0.66% of 150,000 active | poliovirus polymerase elongation; active compounds read low | % elongation, % (compound at 16.7 µg/mL) | AID 588519, 2011 | Genome polyprotein (Poliovirus type 1 (strain Mahoney)), P03300; in the data active = % elongation below about 90%
Target sequence (P03300 1749-2209 limits assumed): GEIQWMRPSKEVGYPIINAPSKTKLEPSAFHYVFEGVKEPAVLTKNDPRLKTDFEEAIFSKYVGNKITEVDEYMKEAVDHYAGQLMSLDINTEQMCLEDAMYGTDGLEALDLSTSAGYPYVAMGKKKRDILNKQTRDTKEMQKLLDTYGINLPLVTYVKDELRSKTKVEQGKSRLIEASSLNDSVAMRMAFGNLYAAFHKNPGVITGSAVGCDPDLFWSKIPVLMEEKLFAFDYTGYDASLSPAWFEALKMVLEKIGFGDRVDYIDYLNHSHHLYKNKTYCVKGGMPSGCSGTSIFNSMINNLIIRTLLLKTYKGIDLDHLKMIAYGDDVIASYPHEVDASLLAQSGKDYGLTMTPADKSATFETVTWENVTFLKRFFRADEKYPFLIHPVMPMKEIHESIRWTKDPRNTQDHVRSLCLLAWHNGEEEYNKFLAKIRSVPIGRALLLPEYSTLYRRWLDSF
Starred values were filed as active, the others as inactive; / = not tested or not shown.

SMILES	AID504770	MbtI inh	MenB inh	PV pol inh
Cc1nn(C)c2c1S(=O)(=O)N=C(SCc1c(F)cccc1Cl)S2	1.55	84.0*	-6.9	88.0*
CCCN1C(=O)/C(=N\OCC(=O)c2cc(C)n(Cc3cccs3)c2C)c2ccccc21	-1.7	0.2	-11.5	109.0
COc1cc(/C=C2\SC(=O)NC2=S)ccc1O	0.05	79.2*	-96.8	86.0
Cc1cc(N)cc2[nH]c(-c3ccc(N)cc3)nc12	0.8	/	-6.8	66.0*
Cc1ccc(CN2C(=O)/C(=c3\sc4nc(-c5cccs5)nn4c3=O)c3ccccc32)cc1	1.9	-5.6	-28.9	105.0
Cc1c(C(=O)Nc2ccncc2)oc2ccccc12	0.6	-3.2	38.4*	101.0
O=c1cc(-c2c(F)c(F)c(F)c(F)c2F)oc2c(F)c(F)c(F)c(F)c12	2.6	28.7	-30.6	90.0*
S=c1[nH]nc(CNc2cccc(Cl)c2)o1	-1.45	83.7*	-25.5	100.0
Oc1ccc(C(=S)N2CCOCC2)cc1	1.45	52.0	-6.7	101.0
CCN(CC)Cn1c(=S)sc2ccccc21	-1.55	86.7*	-13.1	100.0
CSC1=C(C#N)C(=O)NC(c2ccc(Cl)cc2)S1 (configuration not stated)	-0.1	1.9	-1.1	88.0*
Cc1cccn2c(=O)cc(CN3CCN(S(=O)(=O)c4ccc5c(c4)OCCCO5)CC3)nc12	-0.1	-19.2	-7.3	99.0
O=S1(=O)CCN(N2CCCCC2)CC1	1.05	/	/	/
CCn1c(CCNC(C)=O)nc2ccccc21	-0.8	/	/	/
Cc1csc(N(C(=O)c2ccccc2)c2ccccc2)n1	-0.75	-7.3	-25.2	99.0
CCOc1ccc(C(=O)c2ccccc2C(=O)O)cc1OCC	1.75	8.9	6.4	47.0*
Cn1c(SCC(=O)NN)nc2ccccc21	0.15	0.8	-10.8	108.0
COc1ccc(Cn2nnc3c(C)nnc(N4CCOCC4)c32)cc1	-0.35	98.0	2.3	102.0
COC(=O)c1cc(-c2ccc(Cl)cc2)on1	-0.4	/	26.3	101.0
CN(C)c1ccc(C2=CC=CC(=C3C=CC(=[N+](C)C)C=C3)O2)cc1	1	84.2*	-53.3	99.0
Cc1ccc(C(=O)NC2(O)C(=O)c3ccccc3C2=O)cn1	-0.6	/	/	/
COc1ccc(/C=N/c2oc(-c3cccs3)c(-c3cccs3)c2C#N)cc1	0.75	13.8	-14.5	106.0
CN(C(=O)c1cc2c(Cl)nc3ccccc3c2s1)c1ccccc1	-0.2	-2.6	-9.9	99.0
Cc1cc(C)c2c(=O)n(C(=O)c3cccs3)sc2n1	-0.6	100.0*	15.9	121.0
C=COC(=O)CSc1nc(C)cc(C)c1C#N	-0.25	/	3.4	86.0*
SMILES	AID504770	MbtI inh	MenB inh	PV pol inh
O=C(O)C1CC(c2ccc(F)cc2)=NO1 (configuration not stated)	-0.65	/	14.7	84.0*
CN(C)C(=O)N1CCN(S(=O)(=O)c2ccccc2)CC1	1.35	1.5	37.1*	101.0
CCS(=O)(=O)c1ccc2oc(SCC(=O)N3CC(C)OC(C)C3)nc2c1 (configuration not stated)	-1.05	-10.2	20.1	106.0
Cc1cc(C)nc(SCC(=O)OCN2C(=O)c3ccccc3C2=O)n1	-0.65	-10.5	-16.3	103.0
O=S(=O)(c1ccc(Cl)s1)N1CCSc2ccccc21	0.2	-9.7	-7.0	105.0
COc1cccc(OC(=O)CSc2nnc(-c3cccs3)o2)c1	/	/	/	90.0*
c1ccc(Nc2nc3c(ccc4ccccc43)s2)cc1	-0.55	/	-19.3	83.0*
OC(COc1ccc2cc(Br)ccc2c1)Cn1cccn1 (configuration not stated)	0.4	/	27.5*	103.0
Nc1nc(NS(=O)(=O)c2ccccc2)ns1	-2.9*	/	/	/
CCOc1cnc(-c2ccccc2)o1	-1.5	/	/	/
CC(C)NS(=O)(=O)c1ccc(N=Cc2c(O)n(C)c(=O)n(C)c2=O)cc1	-3.7*	32.1	-18.7	104.0
N#CCSc1nc2ccc(Cl)cc2[nH]1	-1.15	53.4*	2.9	102.0
Cc1ccc(-c2csc(-n3sc4ccccc4c3=O)n2)cc1	0	86.8*	/	99.0
Cc1cccc(NC(=O)CN(CC2CCCO2)C(=O)c2cc(-c3ccco3)nc3ccccc23)c1C (configuration not stated)	-0.8	102.9	-6.6	1.0*
CCN(CC)S(=O)(=O)c1cc(-c2cc(C(=O)NC3CC3)no2)ccc1OC	-0.85	33.2	-3.0	100.0
CN(C)c1ccc(/C=C/c2noc(-c3ccccc3O)n2)cc1	/	/	/	110.0
CC(=O)N(CCc1ccccc1)CC1C(Oc2ccc(Cl)cc2)C(=O)N1c1ccccc1C (configuration not stated)	0.95	3.5	-20.8	104.0
Cc1ccsc1C=Nc1ccc(O)cc1	2.2	95.7*	-28.3	100.0
CC1(C)C2CCC1(C)C(OCC[N+]1(C)CCOCC1)C2 (configuration not stated)	0.1	-0.8	8.7	100.0
O=C(Cc1nc2ccccc2[nH]1)c1ccccc1	1	7.0	/	98.0
COc1ccc2c(c1)c1nc(N(C)C)nc3c1n2CCN3C	2	-47.9	-27.9	6.0*
CCOC(=O)C1CCN(C(=S)c2ccccc2)CC1	-0.65	59.0*	-9.3	103.0
O=S(=O)(Nc1ccccc1-c1ccccc1)c1cccs1	2.7	5.4	51.9*	104.0
N#CC1=C2SCN(C3CCCCC3)CN2C(=O)CC1c1c(F)cccc1Cl (configuration not stated)	/	/	/	69.0*
COC(=O)C1=C(C)NC(C)=C(C(=O)OC)C1c1ccccc1	1.1	/	/	/
SMILES	AID504770	MbtI inh	MenB inh	PV pol inh
OCc1nc2ccccc2n1Cc1ccccc1Cl	-0.55	-3.2	-16.2	102.0
CCC(C)C(=O)NCc1ccc(C)cc1 (configuration not stated)	-0.05	-5.5	-0.9	101.0
O=C(Cn1[nH]c(=O)c2ccccc2c1=O)N1CCSC1=NCc1ccccc1	-0.1	-18.9	1.7	90.0*
COc1cc(OC)cc(C(=O)c2ccc(C(=O)NC3(c4ccccc4)CC3)cc2)c1	-0.8	/	-15.9	103.0
O=C(Nc1c[nH]c(=O)[nH]c1=O)NC1CCCC1	-0.6	1.2	4.1	100.0
CCOc1ccc(NC(=O)c2c(NC(=O)c3ccccc3Br)sc3c2CCC(C)C3)cc1 (configuration not stated)	/	/	/	78.0*
CC(C)c1ccc(-n2c(=O)[nH]c3ccccc3c2=O)cc1	-0.1	46.1	-24.6	73.0*
COc1ccc2c(c1)C1(NNc3ccccc3O1)C(=O)N2 (configuration not stated)	-10.7*	61.5	-132.7	120.0
Nn1c(Cc2ccccc2)nc2sc3c(c2c1=O)CCCC3	0.5	-3.5	-7.3	98.0
Nc1nonc1C(=O)NCCN=Cc1ccccc1O	-0.75	5.8	-8.7	106.0
Cc1ccc(C(=O)Nc2ccccc2C)cc1	-0.65	5.3	11.4	100.0
CCOCCCNc1ncnc2sccc12	2.4	-11.4	-14.1	83.0*
COc1ccc(NC(=O)c2oc3ccccc3c2NC(=O)Cc2coc3c(C)c(C)ccc23)cc1	/	/	/	-10.0*
N#CCCn1cc(/C=N/NC(=O)C23CC4CC(CC(C4)C2)C3)c(-c2ccccc2)n1	0.45	2.9	-10.8	104.0
Cc1nc(CCNC(=O)CC2CCCCC2)cs1	1.7	1.1	3.6	101.0
CC(C)C(=O)Nc1sc2c(c1C(N)=O)CCCC2	-0.65	-10.3	-18.0	103.0
